Assay outcomes from PubChem BioAssay.
The sample as a whole holds a higher share of hits than the screen did.
LmPK inh: qHTS Assay for Inhibitors of Leishmania Mexicana Pyruvate Kinase (LmPK); Q27686; purified LmPK, Kinase-Glo ATP luminescence, 1 h; Potency, µM (top dose mostly 57.5 µM), for the others: top-dose activity change, negative = inhibition, actives largely listed as inhibitors; 290,000 compounds, 0.37% hits; AID 1721, 2009; further: potency means the concentration at half of the fitted maximal effect; on the % scale 0 is the no-effect control and ±100 the full control effect
Target sequence (Q27686 whole entry, looked up): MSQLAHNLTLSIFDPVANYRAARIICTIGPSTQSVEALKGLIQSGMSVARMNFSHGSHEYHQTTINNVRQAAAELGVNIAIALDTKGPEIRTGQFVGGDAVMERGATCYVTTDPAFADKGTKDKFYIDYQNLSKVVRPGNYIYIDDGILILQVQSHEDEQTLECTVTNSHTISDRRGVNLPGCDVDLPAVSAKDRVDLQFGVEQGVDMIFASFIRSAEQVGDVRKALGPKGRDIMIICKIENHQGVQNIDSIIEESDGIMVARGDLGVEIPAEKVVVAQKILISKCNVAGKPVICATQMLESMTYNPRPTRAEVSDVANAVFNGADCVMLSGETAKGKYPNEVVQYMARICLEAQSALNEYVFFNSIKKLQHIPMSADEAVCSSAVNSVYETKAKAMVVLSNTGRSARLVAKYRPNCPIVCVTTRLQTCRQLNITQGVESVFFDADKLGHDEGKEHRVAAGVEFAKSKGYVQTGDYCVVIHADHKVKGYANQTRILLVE
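In 50 mM imidazole pH 7.2 with 7 mM MgCl2, LmPK (0.1 nM) turned over PEP (0.5 mM) and ADP (0.1 mM) for 1 h at room temperature. Luciferase read-out of ATP.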
Shiga inhibitor: A qHTS for Small Molecule Inhibitors of Shiga Toxin. 290,000 compounds, 9.2% hits. AID 2315, 2010. Vero cells, Shiga toxin protein synthesis inhibition reporter. inhibition, % at 38.7 µM; in the data active means inhibition mostly above about 28%, no sharp cut-off; inactive means mostly below about 43%; further: 0% is about no effect
Giardia FBPA inh: qHTS Assay for Inhibitors of Fructose-1,6-bisphosphate Aldolase from Giardia Lamblia; A8B2U2; AID 2451, 2010; 290,000 compounds, 0.71% hits; Potency, µM (titrated, usually from 59.6 µM), for the others: at the highest dose activity, negative = inhibition, hits mostly inhibitors; purified Giardia FBPA; further: potency means the concentration at half of the fitted maximal effect; on the % scale 0 is the no-effect control and ±100 the full control effect; nearly all actives have a fitted effect of over 55% in size
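Giardia FBPA (40 nM reagent) was preincubated 10 min at RT with compound (up to 57.5 uM final), then substrate plus GAPDH/TPI/NAD/arsenate coupling system with diaphorase/resazurin was added; resorufin fluorescence (525/598 nm) was read after 20 min.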
TbPYK inhibitor: qHTS of Trypanosoma Brucei Inhibitors | TbPYK enzyme, Kinase-Glo Plus ATP luminescence, 45 min | Potency, µM (top dose mostly 76.8 µM), inactives show at the top dose activity, negative = inhibition, actives largely listed as inhibitors | 410,000 compounds, 0.12% hits | AID 624173, 2012; further: potency means the concentration at half of the fitted maximal effect; on the % scale 0 is the no-effect control and ±100 the full control effect; nearly all actives have a fitted effect of over 50% in size
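Screened from lowest to highest concentration, compounds were pinned into TbPYK/substrate mixtures, and ADP (130 uM final) was added. Plates sat at room temperature for 45 min prior to Kinase-Glo Plus detection by luminescence.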
CHX counter: Cycloheximide Counterscreen for Small Molecule Inhibitors of Shiga Toxin | max response, % | 300,000 compounds, 12% hits | cell reporter, cycloheximide protein synthesis inhibition counterscreen; in the data active means max response mostly above about 13%, no sharp cut-off; inactive means mostly below about 14%; further: read at 38.3 µM for the half of the compounds with a filed dose; 0% is about no effect
RE007 growth inh: qHTS Assay for Inhibitors of the HIV-1 protein Vpr. S. pombe RE007 Vpr strain, BacTiter-Glo ATP luminescence, 24 h. Potency, µM (doses to about 92.2 µM), for the others: at the top dose activity change, negative = less growth, actives largely listed as inhibitors. 360,000 compounds, 0.21% hits. AID 651644, 2012; active means well fitted falling curve with a large enough effect; inconclusive means small, poorly fitted or top-dose-only effect; inactive means no such curve, though single readings can be large or run the other way; further: potency means the concentration at half of the fitted maximal effect; on the % scale 0 is the no-effect control and ±100 the full control effect; nearly all actives have a fitted effect of over 50% in size
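Fission yeast RE007 carrying one integrated HIV-1 vpr copy, seeded at OD 0.01 in PMG+AL medium with 23 nL pinned compound. Grown 24 h at 30 degrees; viability read by BacTiter-Glo luminescence after 5 min.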
* marks the source's active call; other numbers are inactive results; ? = inconclusive; . = no result shown; + = active, no number; ! = a repeat was not active; [ ] = dose if it differs, or a comment. Unless noted, the call rests on the fitted dose curve; in most records, active means well fitted curve in the direction sought with a large enough effect; inconclusive means small, poorly fitted or top-dose-only effect, or another doubt; inactive means no such curve, though single readings can be large; an effect the other way counts as inactive or inconclusive.

SMILES	LmPK inh	Shiga inhibitor	Giardia FBPA inh	TbPYK inhibitor	CHX counter	RE007 growth inh
COc1ccccc1CN(Cc1nc2ccccc2c(=O)[nH]1)C(=O)Nc1ccc(C)cc1	5.1%	40.1	-3.3%	2.2%	19.3*	-0.8%
Cc1ccc(-c2noc(-c3cccs3)n2)cc1	?	66.9*	13.1%	-3.6%	69.5*	-9.0%
CCCCOc1ccc(S(=O)(=O)NCc2csc(-c3ccc(OC)cc3)n2)cc1	.	.	.	-1.7%	.	.
CC(=O)N1CCCC1c1nc2ccccc2n1Cc1c(F)cccc1Cl (configuration not stated)	.	.	.	-2.7%	.	.
Cn1c(SCC(=O)NC2CCCC2)nnc1-c1ccncc1	1.2%	-17.2	1.3%	2.7%	-6.1	-7.8%
O=C(CN(c1ccc(F)cc1)S(=O)(=O)c1ccc2c(c1)OCCO2)Nc1ccc2c(c1)OCO2	0.6%	5.2	-1.0%	3.8%	1.6	-9.1%
OC[C@@H]1CN(CCN2CCOCC2)C[C@H](n2cnc3c(Nc4ccccc4)ncnc32)O1	.	.	.	-1.6%	.	-0.8%
O=C(/C=C/c1ccc(Cl)cc1)N1CCOCC1	-2.9%	53.9*	-1.8%	-4.7%	35.4*	-9.1%
Cc1ccc(CNC(=O)C2CC(c3cccc([N+](=O)[O-])c3)=NO2)o1 (configuration not stated)	-0.1%	64.5*	0.5%	-7.4%	33.0*	5.1%
COc1cc(/C=C/c2cc[n+](C)cc2)ccc1OCC(=O)Nc1ccccc1	-4.3%	35.6	.	-1.9%	21.5	-18.6%
CCOc1ccc2nc(NC(=O)c3ccoc3C)sc2c1	12.6µM*	41.6	-17.1%	?	24.1*	10µM*
Cc1nnc(NC(=O)C2CCCO2)s1 (configuration not stated)	4.2%	6.3	-5.1%	7.7%	3.8	-10.2%
Cc1cccc2c1N(CCCOc1ccccc1)C(=O)C2=O	-1.4%	1.2	-15.2%	-1.0%	-3.1	5.7%
COc1cc(/C=C2\SC(=Nc3ccccc3OC)NC2=O)ccc1O	0.1%	-1.8	5.0%	-5.4%	16.0*	-2.3%
O=C(CC1CCCC1)Nc1ccc(Br)cc1	2.0%	75.7*	-7.1%	3.0%	32.1*	-1.9%
CC1(C)CC(=O)c2cnc(N3CCc4ccccc43)nc2C1	-5.6%	88.2*	0.1%	-5.2%	50.6*	3.3%
COc1ccc(-c2noc(CN(C(=O)Cc3ccc(C)cc3)C(C)C)n2)cc1	.	.	.	-5.4%	.	.
COc1ccccc1OCCCC(=O)Nc1ccc(N2CCOCC2)cc1	1.5%	10.0	-8.6%	-0.1%	13.3*	0.8%
Nc1c(-c2ccc(Cl)cc2)cnc2c(-c3ccc(F)cc3)cnn12	2.4%	87.6*	-2.8%	0.7%	34.3*	5.1%
Cc1cc(C)n2nc(NCc3ccccc3)nc2n1	2.1%	36.8	9.1%	.	15.9	-8.5%[3.69 µM]
Cn1cc(/C=C2\SC(=O)N(c3ccc(O)cc3)C2=O)c2ccccc21	5.0%	90.6*	-16.9%	0.1%	44.9*	-1.2%
COc1c(C)cc(C(=O)C2CCCN(C(=O)c3cc4nc(C)cc(C)n4n3)C2)cc1C (configuration not stated)	0.5%	24.9*	5.2%	-5.7%	7.3	7.8%
COC(=O)Cn1ncc(N(C)Cc2ccccc2)c(Cl)c1=O	1.3%	72.4*	-5.7%	-0.2%	41.2*	12.3%
CC1CC1C(=O)Nc1nc(-c2cccs2)c(-c2cccs2)s1 (configuration not stated)	2.0%	-40.6	-8.2%	-3.3%	18.7*	-6.0%
CO/N=C(/C(=O)N[C@@H]1C(=O)N2C(C(=O)O)=C(COC(N)=O)CS[C@H]12)c1ccco1	.	.	.	-6.0%	.	.
SMILES	LmPK inh	Shiga inhibitor	Giardia FBPA inh	TbPYK inhibitor	CHX counter	RE007 growth inh
COC(=O)C1C(=O)c2c([nH]c(C(=O)OC3CCCC3)c2C)CC1C (configuration not stated)	0.5%	49.4	-3.6%	1.4%	47.1*	2.2%
COC(=O)COc1cc(Br)c(/C=C2/SC(=O)N(CC(=O)N3CCCC3)C2=O)cc1OC	-2.3%	-7.1	.	1.2%	-2.4	4.9%
O=C(Nc1ccncc1)Nc1ccc(Cl)cc1	4.7%	42.3	18.7%	-18.0%	32.8*	-14.2%
CC(C)CCNC(=O)CSCc1cnn(-c2ccccc2)c1-n1cccc1	.	.	.	-6.6%	.	.
Cc1ccc(C2=Nc3ccccc3N=C(c3ccco3)C2)c(O)c1	-1.8%	47.7	.	-0.2%	14.0	-6.5%
O=C(CN(Cc1ccccc1)S(=O)(=O)c1ccc2c(c1)OCCO2)Nc1ccc2c(c1)OCCO2	-4.3%	35.7*	-6.8%	-10.4%	28.0*	-0.2%
Cc1ccc(/C(N)=N/OC(=O)c2cccc(F)c2)cc1	0.2%	115.0*	1.5%	-3.0%	37.5*	-14.1%
C=CCSc1nnc(-c2ccc([N+](=O)[O-])cc2)o1	-10.4%	80.0	-1.1%	-20.7%	19.2*	-10.9%
O=[N+]([O-])c1ccc(CN2CCN(c3nc4ccccc4s3)CC2)cc1	8.2%	24.0	-4.9%	2.5%	11.5*	6.3%
CC(C)(C)OC(=O)N1CCC(c2c(C(=O)Nc3ccc4c(c3)OCCO4)cnn2-c2ccc(F)cc2F)CC1	.	.	.	-5.3%[15.4 µM]	.	.
Cc1cc(O)c(CN(C)C)c2c1C(=O)/C(=C/c1ccco1)O2	-1.0%	-9.1	-6.3%	-17.3%	-1.8	1.1%
Cc1ccc(NC(=O)CC2Nc3ccccc3NC2=O)cc1C (configuration not stated)	.	.	.	-12.1%	.	.
CCOc1ccc(C(=O)c2oc3ccccc3c2NC(=O)Cc2coc3ccc(CC)cc23)cc1	.	.	.	2.3%	.	.
COc1ccc(/C=C/C(=O)NC(C)(C)C)cc1S(=O)(=O)N1CCOCC1	2.4%	-10.1	7.6%	4.6%	0.2	-9.7%
O=C(CNC(=O)c1ccccc1F)N/N=C/c1ccc2c(c1)OCO2	0.4%	54.6*	-3.3%	0.6%	44.8*	-11.9%
Cc1cc(C)cc(OCC(=O)NCC2(N3CCOCC3)CCCCC2)c1	.	.	.	1.4%	.	.
CS(=O)(=O)N(Cc1ccc(Cl)cc1)c1ccc(C(=O)NCCC2=CCCCC2)cc1	0.6%	-7.7	2.1%	4.3%	-1.7	-9.3%
CCOC(=O)N1CCN(C(=O)C2CCC(=O)N(Cc3cccc(C(F)(F)F)c3)C2)CC1 (configuration not stated)	-6.3%	-7.0	.	-2.8%	-2.2	8.6%
CCn1c(NC(=O)c2ccc(F)cc2)c2ccccc2nc1=O	0.1%	-18.0	-10.4%	5.6%	6.7	0.2%
CCC(C(=O)Nc1ccc2c(c1)OCCO2)n1c(=O)[nH]c2ccccc2c1=O (configuration not stated)	6.3%	88.3*	3.5%	4.0%	73.4*	5.5%
CCOC(=O)[C@H](CCc1ccccc1)NC(C)C(=O)N1CC2(CC1C(=O)O)SCCS2 (some centres not stated)	.	.	.	0.0%	.	.
O=[n+]1cc(-c2ccccc2)n([O-])c2c1CCCCC2	0.8%	-5.5	1.9%	0.5%	15.6*	-2.2%
O=C(Nc1ccccc1F)c1ccc(Br)o1	-17.1%	+!	-0.1%[89.2 µM]	-11.0%	55.3*	-8.7%
Cc1cc(=O)n(Cc2cccc(Cl)c2)c2c1c(C)nn2C	.	.	.	0.6%	.	.
